This excerpt belongs to a sample that is enriched for hits.
TDP1 cell CPT: DT40-hTDP1 cell growth loss with CPT; chicken DT40 Tdp1-/-;hTDP1 cells + 20 nM CPT, ATP luminescence, 48 h; hit rate 12% among 420,000; Potency, µM (series often up to 46.2 µM), without a hit: at the highest dose activity change, negative = growth inhibition, usual class: inhibitors; further: potency means the concentration at half of the fitted maximal effect; nearly all actives have a fitted effect of over 55% in size
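Cell growth measured by CellTiter-Glo luminescence after a minimum 48 h, 37 C compound exposure with 20 nM CPT in Tdp1-knockout DT40 cells stably expressing hTDP1, seeded 400/well; qHTS titration format.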
HT1080 IDH1KD tx: kills HT-1080 cells with IDH1 knockdown; HT-1080 IDH1 knockdown viability, ATP luminescence, 48 h; Potency, µM (top dose mostly 46.1 µM), for inactives: top-dose activity, negative = toxicity, most hits filed as cytotoxic; hit rate 2% among 360,000; AID 686971;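 further: potency means the concentration at half of the fitted maximal effect; 0% = DMSO wells and -100% = cell-free medium wells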
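IDH1KD HT-1080 cells, 750/well, RPMI + 5% FBS; compound pinned after 2 h settling; 48 h, 37 °C; CellTiter-Glo luminescence; % activity normalised to DMSO and no-cell wells; curves fitted, classed by r2 and efficacy.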
DT40 TDP1 no CPT: qHTS for Inhibitors of human tyrosyl-DNA phosphodiesterase 1 (TDP1): qHTS in cells in absence of CPT; DT40 Tdp1-/- hTDP1 cells, no CPT, ATP luminescence, 48 h; Potency, µM (doses to about 46.2 µM), inactives show top-dose activity change, negative = growth inhibition, most hits filed as inhibitors; hit rate 15% among 420,000; further: potency means the concentration at half of the fitted maximal effect; nearly all actives have a fitted effect of over 55% in size
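Chicken DT40 Tdp1-/- cells stably complemented with human TDP1 were seeded at 400 cells/well with DMSO in place of 20 nM camptothecin. After compound pinning, cells grew at least 48 hr at 37 °C; viability read by CellTiter-Glo luminescence.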
IL1B secr inh: blocks inflammasome-driven IL-1 beta release. hit rate 4.7% among 360,000. activity change, % at 57.5 µM. THP-1 LPS/ATP IL-1B secretion, AlphaLISA, 16 h; stronger effect = lower value; in the data active means activity change below about -50%; inconclusive means mostly about -30% to -49%
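Secreted IL-1B measured by AlphaLISA bead assay after 16 h compound exposure of THP-1 cells; compounds (final up to 57.5 uM) added 1 h before LPS (250 ng/mL) and ATP (1.25 mM) stimulation; lower signal means less secretion.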
HT1080NT lethal: kills 2HG-producing HT-1080-NT fibrosarcoma cells; HT-1080-NT fibrosarcoma viability, CellTiter-Glo ATP luminescence, 48 h; Potency, µM (series often up to 46.1 µM), for the others: top-dose activity, negative = less viability, most hits filed as cytotoxic; hit rate 1.6% among 360,000;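 further: NT is the 2HG producing partner of a matched IDH1 knockdown line; potency means the concentration at half of the fitted maximal effect; 0% = DMSO-treated cells and -100% = media-only wells without cells; nearly all actives have a fitted effect of over 55% in size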
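Toxicity toward the 2HG-producing NT line was scored as %Activity, normalised to DMSO and no-cell wells, from CellTiter-Glo luminescence after 48 hours' treatment.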
ALOX12 inh: ALOX12 (human) lipoxygenase inhibition. hit rate 1.1% among 580,000. purified 12hLO, xylenol orange hydroperoxide absorbance. Potency, µM (top dose mostly 108 µM), for inactives: at the top dose activity change, negative = inhibition, usual class: inhibitors; further: potency means the concentration at half of the fitted maximal effect
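Purified human 12hLO (150 nM final) in 25 mM Hepes, 0.01% Triton X-100, pH 7.0 was preincubated 15 min at room temperature with compound. Then 40 uM arachidonic acid was added, 30 min. Hydroperoxide was read by Fe-XO absorbance ratio 573/405 nm.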
* = called active by the depositor; ? = inconclusive; · = not tested or not shown; [ ] = another dose, or the depositor's remark. Unless noted, the call rests on the fitted dose curve; in most records, active means well fitted curve in the direction sought with a large enough effect; inconclusive means small, poorly fitted or top-dose-only effect, or another doubt; inactive means no such curve, though single readings can be large; an effect the other way counts as inactive or inconclusive. Unless noted, on the % scale 0 is the no-effect control and ±100 the full control effect.

SMILES	TDP1 cell CPT	HT1080 IDH1KD tx	DT40 TDP1 no CPT	IL1B secr inh	HT1080NT lethal	ALOX12 inh
COc1ccc(C(=O)c2ccc(Cl)cc2)c2ccccc12	?	-28%	?	-11	-24%	12%
O=C(NCc1nnc2n1C(C(=O)NCCc1ccc(Cl)cc1)CC2)C1CC1 (stereo unspecified)	·	·	·	·	·	2%[6.33 µM]
COc1ccc(CC(=O)OCC(=O)Nc2cc(Cl)ccc2C)cc1	-4%	-1%	-4%	8	6%	-6%
Cc1ccc(OCCSc2nc3cc(S(=O)(=O)N(C)C)ccc3o2)cc1	·	·	·	·	·	-2%
O=C(NNC(=S)NC(=O)c1ccccc1[N+](=O)[O-])c1ccccc1[N+](=O)[O-]	-2%	4%	-4%	-18	2%	-17%[57.4 µM]
O=C(CN1C(=O)NC2(CCCCC2)C1=O)NC1CCc2ccccc21 (stereo unspecified)	·	·	·	·	·	30%
COc1cc(CNC(=O)c2cc(-c3cc(F)ccc3OC(C)C)n[nH]2)cc(OC)c1	16µM*	?	?	?	?	-5%
O=c1[nH]c(N2CCN(c3ccccc3)CC2)nc2c1CCC2	-28%	14%	?	-3	13%	-2%
Cc1cccc([C@H]2C[C@@H](O)[C@@H](O)[C@@H]2NS(C)(=O)=O)c1	·	·	·	·	·	16%[176 µM]
Cc1cccc(NC(=S)NC(=O)c2ccc(Br)o2)c1C	-8%	-4%	-22%	-1	-10%	?
O=C(NC1CC1)c1ccc2c(Cl)c3c(nc2c1)CCCC3	?	12%	?	-29	2%	-4%
CNC1CCOc2ccccc21 (stereo unspecified)	·	·	·	·	·	-2%[12.5 µM]
O=C1NC2(CCN(C(=O)c3cccnc3)C2)OCc2ccccc21 (stereo unspecified)	·	·	·	·	·	49%[176 µM]
Cc1c(C(=O)NCc2cccnc2)sc2nc(-c3ccc(F)cc3)cn12	?	0%	13µM*	-3	-1%	10%
COc1ccc(NC(=O)COc2ccccc2)cc1Cl	12%	14%	-10%	-20	16%	4%
CCOc1ccc(NC(=O)c2cc3c(=O)n(C)c4ccccc4c3n2C)cc1	8.2µM*	24%	16µM*	10	14%	216%
O=C(Cc1ccccc1Cl)N1CCN(c2cc(C(F)(F)F)ncn2)CC1	·	·	·	·	·	-2%
Cc1nnc(C)c2c(C)n(C(C)c3ccccc3)c(C)c12 (stereo unspecified)	16µM*	?	12µM*	-12	-5%	-7%
CCCCCCCCCCCCCCCC[N+](C)(C)CCl	1.8µM*	-30%	2.3µM*	-92*	-11%	?
O=C(CCCN1C(=O)/C(=C/c2ccco2)SC1=S)Nc1ccccc1C(=O)O	-25%	-5%	?	0	-3%	32µM*
Cc1ccc(N2CCN(C(=O)c3ccccc3Br)CC2)c(C)c1	?	-1%	26µM*	-2	-13%	?
COc1cc(NC(=S)NCc2cccnc2)cc(OC)c1OC	-3%	11%	0%	16	16%	-1%
COc1ccc(Cc2c(-c3ccc(F)cc3)nc3c(C)cc(Br)cn23)c(C)c1	?	-6%	18µM*	22	2%	35µM*
Cc1ccc(-c2csc(NC(=O)C[n+]3cc(-c4ccccc4)n4c3CCC4)n2)cc1	21µM*	?	18µM*	-87*	-23%	68%
Nc1nc2ccc(Br)cc2o1	5%	3%	-2%	-5	0%	3%
C[C@H]1CCC(=O)N(CCSc2ccc(Br)cc2)CC1	16µM*	15%	18µM*	-2	10%	-15%
CC(=O)Nc1nonc1-c1nnc(SCc2ccc(C)cc2)n1C	?	·	-25%	·	·	4%
C=CCn1cc(-c2c(-c3ccccc3)ncn2CCCC2CCOC2)cn1 (stereo unspecified)	·	·	·	·	·	42%
CC(C)(C)NC(=O)C[C@H]1C[C@H](C(=O)N2CCOCC2)[C@@]2(C)c3[nH]c4ccc(Cl)cc4c3CCN2C1=O	-10%	1%	-28%	-5	0%	-7%
CCOC(=O)C1=C(c2ccccc2)NC(SCC(=O)NC2CCCCC2)=C(C#N)C1c1ccco1 (stereo unspecified)	6%	-1%	2%	-55*	-1%	1%
